Compound activity: PubChem, National Center for Advancing Translational Sciences (NCATS)
AMA1-RON2 inh: disrupts binding of P. falciparum AMA1 to RON2 | AlphaScreen AMA1-biotinylated RON2 peptide binding | Potency, µM (highest dose often 58.2 µM), for inactives: at the top dose activity change, negative = inhibition, most hits filed as inhibitors | actives 0.2% (n = 360,000) | AID 720542;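 note: 0% = vehicle wells and -100% = peptide control; nearly all actives have a fitted effect of over 45% in size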
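AMA1 (3D7) with his tag at 25 nM final met compounds first, then biotinylated RON2 peptide at 25 nM; detection used donor plus acceptor beads, 10 µg/mL apiece, read by AlphaScreen after 30 min at room temperature.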
RE007 growth inh: less growth of the S. pombe RE007 Vpr strain; S. pombe RE007 Vpr strain, BacTiter-Glo ATP luminescence, 24 h; Potency, µM (top dose mostly 92.2 µM), for the others: top-dose activity change, negative = less growth, usual class: inhibitors; actives 0.21% (n = 360,000); AID 651644; active = well fitted falling curve with a large enough effect; inconclusive = small, poorly fitted or top-dose-only effect; inactive = no such curve, though single readings can be large or run the other way; note: nearly all actives have a fitted effect of over 50% in size
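Fission yeast strain RE007, carrying one chromosomally integrated HIV-1 vpr copy, was seeded at OD 0.01 in PMG+AL medium with 23 nL pinned compound. After 24 h at 30 °C and 99% humidity, viability was read by BacTiter-Glo luminescence.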
AmpC no deterg: AmpC beta-lactamase inhibition without detergent | P00811 | AmpC nitrocefin hydrolysis, absorbance 480 nm, 0.0001% Triton | Potency, µM (highest dose often 57.1 µM), for inactives: top-dose activity change, negative = inhibition, actives largely listed as inhibitors | actives 0.52% (n = 330,000);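 note: plate controls were no compound for no effect and no enzyme for full effect; nearly all actives have a fitted effect of over 20% in size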
Target sequence (P00811 whole entry, looked up): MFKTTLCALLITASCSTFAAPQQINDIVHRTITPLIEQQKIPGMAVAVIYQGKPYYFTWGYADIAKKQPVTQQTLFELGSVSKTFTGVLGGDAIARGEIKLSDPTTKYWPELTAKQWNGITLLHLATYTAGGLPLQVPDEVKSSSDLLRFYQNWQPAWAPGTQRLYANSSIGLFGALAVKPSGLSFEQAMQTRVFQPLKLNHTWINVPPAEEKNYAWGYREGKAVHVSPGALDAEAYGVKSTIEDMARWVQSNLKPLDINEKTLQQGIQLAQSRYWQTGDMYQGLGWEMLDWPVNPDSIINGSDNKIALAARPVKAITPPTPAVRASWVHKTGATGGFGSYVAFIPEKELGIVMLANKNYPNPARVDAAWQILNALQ
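AmpC (5.3 nM in the dispensed reagent) in 20 mM phosphate pH 7.0 with 0.01% (detergent screen) or 0.0001% Triton X-100 was preincubated with compounds for 15 min at room temperature. Nitrocefin was then added from an 800 uM solution, and hydrolysis was followed at 480 nm.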
AmpC detergent: blocks E. coli AmpC beta-lactamase in detergent assay; AmpC hydrolysis of nitrocefin, absorbance 480 nm, 0.01% Triton; Potency, µM (titrated, usually from 114 µM), for the others: at the highest dose activity change, negative = inhibition, most hits filed as inhibitors; actives 0.041% (n = 370,000); AID 485294;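 note: 0% = no-compound wells and -100% = no-enzyme wells; nearly all actives have a fitted effect of over 25% in size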
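20 mM phosphate pH 7.0 + 0.01% (detergent screen) or 0.0001% Triton X-100; 5.3 nM AmpC reagent; cpd preinc 15 min RT; nitrocefin (800 uM stock) to start; A480 q20 s × 4 min; Activity was normalised to no-enzyme and no-compound control wells.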
An asterisk follows results filed as active; ? = inconclusive; . = no result shown; [ ] = another dose, or the depositor's remark. Compounds with a hit are over-represented: about 0.79% of the library has one in this group of screens. Unless noted, calls come from the whole dose curve; as a rule, active = well fitted curve in the direction sought with a large enough effect; inconclusive = small, poorly fitted or top-dose-only effect, or another doubt; inactive = no such curve, though single readings can be large; an effect the other way counts as inactive or inconclusive. Unless noted, % is set by controls: 0 for no effect and ±100 for the full control effect; potency is the fitted concentration of half-maximal effect.

SMILES	AMA1-RON2 inh	RE007 growth inh	AmpC no deterg	AmpC detergent
O=C(/C=C/c1cn(-c2ccccc2)nc1-c1ccccc1)Nc1ccc(C(=O)O)cc1	9%	17%	-33%	0%
CCCCCc1cc(=O)oc2c(C(CCN3CCN(c4ccccc4)CC3)c3ccc(N(C)C)cc3)c(OC)cc(OC)c12 (configuration not stated)	11µM*	-9%	79%	-4%
CCc1ccc(C2CC(c3ccc(Cl)cc3)n3nc(N)nc3N2)cc1 (configuration not stated)	4%	3%	-6%	-1%
CC(Sc1ccccc1)C(=O)Nc1ccccc1C(=O)N1CCOCC1 (configuration not stated)	-4%	16%	0.28µM*	5%
O=C(NCCC1=CCCCC1)c1ccc2c(c1)N(Cc1ccc(F)cc1)C(=O)c1ccccc1S2(=O)=O	.	.	.	4%
Cc1ccc(C)c(Cn2c(SCC(=O)NCc3ccccc3)nc3ccccc32)c1	.	.	.	10%
Cc1ccc(C(=O)NCC(c2ccc3c(c2)OCO3)N2CCN(C)CC2)cc1C (configuration not stated)	.	.	.	-6%
O=C(NCCc1ccc(Cl)cc1)c1nc(-c2cccc(F)c2)n2c1CCCCC2	.	.	.	-2%
CC(C)=CCc1c2c(c3occ(-c4ccc(O)c(O)c4)c(=O)c3c1O)C=CC(C)(C)O2	-21%	-2%	.	.
COc1ccc(S(=O)(=O)N(CC(=O)Nc2ccccc2Cl)Cc2ccccc2)cc1	.	.	.	6%
Cc1ccc(NC(=O)Cn2c(=O)n(CC(=O)NCCc3ccccc3)c(=O)c3ccccc32)cc1C	.	.	.	-5%
CC(O)(c1cccc(F)c1)c1nc(-c2cccc(C(F)(F)F)c2)cs1 (configuration not stated)	4%	35µM*	.	.
O=C(NCCc1ccccc1)c1ccc(Cn2c(SCc3ccccc3)nc3cccnc32)cc1	.	.	.	14%
CC(C)C(=O)Nc1ncc(Cc2ccccc2Cl)s1	3%	2%	-13%	6%
COc1cccc(OCc2cc(/C=N/Nc3ccc(C(=O)O)cc3)ccc2OC)c1	-2%	-6%	18µM*	5%
CCOc1ccc(CCNC(=O)CN2C(=O)COc3ccc(S(=O)(=O)N(CC)CC)cc32)cc1	.	.	.	7%
COCCCNc1oc(/C=C/c2cc(OC)c(OC)c(OC)c2)nc1C#N	.	.	.	20%
NC(=O)c1ccc(N=Nc2c(O)c3ccccc3[nH]c2=O)cc1	.	.	-10%	?
Cc1cccc(NC(=O)CSc2nnc(-c3ccco3)c(-c3ccco3)n2)c1C	?	7%	?	-9%
Cc1nc(N/N=C/c2ccccn2)sc1C	3%	16µM*	-6%	-2%
C=CCN1C(=O)CS/C1=C(\C#N)S(=O)(=O)c1ccc(C)cc1	-7%	3%	14µM*	-12%
CC(C)c1cccc(-c2csc(C(O)c3ccc(F)c(F)c3)n2)c1 (configuration not stated)	11%	40µM*	.	.
Cc1cccc(Nc2ncnc3nc[nH]c23)c1	-4%	-1%	-19%	-8%
O=C1NC(=O)C(=Cc2cc3c(cc2[N+](=O)[O-])OCO3)C(=O)N1	-11%	-5%	?	50µM*
COc1ccc(Nc2ncnc3nc[nH]c23)cc1OC	1%	-6%	13µM*	?
SMILES	AMA1-RON2 inh	RE007 growth inh	AmpC no deterg	AmpC detergent
CN(C)c1ccc(Nc2nc(N)c3ccccc3n2)cc1	?	25µM*	-22%	-11%
COc1cccc(-c2nc(-c3ccccc3)c(-c3ccccc3)[nH]2)c1OCC(=O)O	-26%	4%	3%	?
CN1OC[C@@H]2CN(Cc3ccc4c(c3)OCO4)[C@H](c3ccc(N4CCCCC4)cc3)C[C@@H]21	14µM*	-18%	.	.
Cn1nc(-c2ccccn2)nc2c(=O)n(C)c(=O)nc1-2	8.9µM*	-7%	-15%	-8%
CN(C)S(=O)(=O)c1ccc(C(=O)NCc2ccc3[nH]c4c(c3c2)CCCC4)cc1	-19%	-2%	28µM*	?
O=C(OC(C(=O)NC1CCCC1)c1cccnc1)C1=Cc2ccccc2OC1 (configuration not stated)	-3%	7%	-6%	-1%
Cc1cccc(C(=O)NCCc2csc(C)n2)c1	3%	-2%	3.5µM*	-11%
CC(=O)OCC1=C(C(=O)O)N2C(=O)[C@@H](NC(=O)Cc3ccccc3)[C@H]2SC1	34%	-7%	.	.
Cc1ccccc1-n1c(=O)cc(N2CCc3ccccc3C2)[nH]c1=O	33%	5%	-22%	-7%
COc1cc(/C=N/Nc2cccc(C)c2)ccc1OC(=O)c1cccs1	-9%	138%	-48%	-16%
O=C(Oc1cccc2cccnc12)c1cccs1	-6%	5µM*	-24%	1%
CCc1ccc(NC(=O)Cn2c(=O)n(Cc3ccc(C)cc3)c(=O)c3cccnc32)cc1	.	.	.	1%
COc1ccc(OC)c(Nc2c3c(nc4ccccc24)CCC3)c1	-11%	-8%	13%	4%
O=C(Nc1cccc(Cl)c1)Nc1sccc1-c1nc2ccccc2s1	6%	-11%	?	6%
